The results in this text go back to ChEMBL document CHEMBL3988442, “University of Dundee, Small-Polar-MMV Screening Library” (2021).

In the test the target is AMP-activated protein kinase, AMPK (Homo sapiens) (UniProt P54646+O43741+P54619+Q9UGJ0+Q9Y478+Q13131+Q9UGI9). The experiment in a line: AMP-dependent Kinase enzyme assay. An in vitro enzyme assay that detects ADP turnover that is directly proportional to AMPK activity. This uses naive AMPK that is activated during the assay with MK-8722. In kind it is functional. The following applies: 30 µM. Set-up: scale not given: direction of the effect not stated beside the values.
`NC(=O)c1ccc(CNC(=O)NCc2cc[nH]n2)cc1`: the Percent Effect was -5.62%. The figure for `CN(C)c1ccc(C(=O)Nc2ccn(CC(N)=O)n2)cn1` is 10.9%; for `CCN1CCN(c2ccccc2NC(=O)NCc2ccon2)CC1` it is 2.14%. The figure for `Cc1ccnc(NC(=O)c2ccc(F)c(S(=O)(=O)NC3CC3)c2)c1` is -7.9%. The figure for `NC(=O)c1cc(C2CCCN(CCc3ccc4c(c3)CCO4)C2)n[nH]1` (centres undefined) is 3.33%; for `Cc1ccc2nc(CN3CCCCC3CCN3CCOCC3)cn2c1` (centres undefined) it is 6.28%; for `COc1ccccc1CCN(C)C(C)c1nc(-c2cccnc2)no1` (centres undefined) it is 1.66%.

As for `Cc1nc(CNCC2CNc3ccnn3C2)cs1` (centres undefined), the Percent Effect is -8.22%. Regarding `CC(C)OCCN1CCC(Nc2ncc(Br)cn2)CC1`, the Percent Effect is 10.5%.

As to `Cc1cc(-c2cnc(N3CCC(C(N)=O)CC3)nc2C(C)C)on1`, the Percent Effect is 21.5%. Consider `O=C(c1ccncc1)N1CCC(Oc2cccc(C(F)(F)F)c2)CC1`, for which the Percent Effect was -1.49%. Consider `CC(C)(C)NC(=O)C1CCCCN1Cc1nccn1CC(F)(F)F` (centres undefined), for which the Percent Effect is -2.34%.

For `Cn1ccc(C(=O)N2CCCC2c2cc(CO)[nH]n2)n1` (centres undefined), the Percent Effect was determined as 20.7%. `CCc1ncc2c(n1)CN(c1cc(NCCO)nc(N)n1)C2`: the Percent Effect was -219%. Next, `Cn1cccc1CN(C(=O)CC(CC(=O)O)c1cccs1)C1CC1` (centres undefined): -2.3%; `CC(C)c1cc(C2CCN(C(=O)Cn3cnnn3)CC2)[nH]n1`: 12.8%; `Cn1cnc(S(=O)(=O)N2CCCCc3ccccc32)c1`: -0.149%. Consider `CC(C)N1CC(c2ccnc(Nc3nccs3)n2)C1`, for which the Percent Effect was 13.4%.

Consider `CCc1ccc(C(=O)N2CCCCC2CNS(C)(=O)=O)o1` (centres undefined), for which the Percent Effect was -5.12%. As for `Clc1ccc2c(c1)C=C(CNC1CCc3ncnn3C1)CO2` (centres undefined), the Percent Effect came to 12.6%. Next, `CC(C)(C)NC(=O)CN1CCNCC1`: 1.56%. With `O=c1[nH]nc(C2CC2)n1-c1cccc(Cl)c1`, the Percent Effect is -10.6%. On to `CN(Cc1ccc(C#N)cc1)C(=O)c1ccn(C)c(=O)c1`, for which the Percent Effect worked out at 5.01%. For the compound `Cc1ncsc1CCN(C)Cc1ccc(Br)o1`, the Percent Effect is -1.27%.

For `Cc1cc(NC(=O)CN2CCN(C3CCCC3)C(=O)C2)nn1C`, the Percent Effect came to 8.93%. Take `CCN(Cc1cccc2c1OCCO2)C(=O)NC(C)(C)C`: the Percent Effect was -7.11%. Take `CNc1ccc(C)cc1C(=O)N1CCCC2(CCNC2)C1` (centres undefined): the Percent Effect came to 10.4%. Next, `CNC(=O)NC(=O)CN1CCc2c(Br)ccc(F)c2C1`: 5.32%; `COc1ccc(OC2CCN(C(=O)c3cnc(C)s3)CC2)cc1`: -2.19%. The figure for `CCNc1ncc(C(=O)NCc2csc(C)n2)cn1` is -2.12%; for `COc1ccc(C(=O)NC2CCN(c3ncccn3)CC2)cc1F` it is -7.58%; for `Cc1cc(C)c(C(=O)N(C)CCN(C)C(=O)OC(C)(C)C)[nH]1` it is -0.277%. Consider `CC1CN(CC(=O)NCc2ccc(F)cc2)CCN1c1nccs1` (centres undefined), for which the Percent Effect was 10.2%. On to `CCCc1n[nH]c(=O)n1Cc1ccc(OC)cc1`, for which the Percent Effect worked out at 3.68%. In the case of `COc1ccc(CN(Cc2ccsc2)CC2CCCO2)cn1` (centres undefined), the Percent Effect stood at 5.75%. The figure for `CCC(NCCn1cccn1)C(=O)Nc1cc(C)on1` (centres undefined) is 2.9%; for `COCc1c(Cl)cccc1NC(=O)CNC(=O)C(C)(C)C` it is -4.63%; for `CC(C)[C@H]1CN(Cc2ccccn2)C[C@@H]1NC(=O)CCS(C)(=O)=O` it is 9.37%.

In the case of `NC(=O)CCn1ccc(NCc2cc(F)ccc2Br)n1`, the Percent Effect was -0.0146%.
